From the supplement of paper PMC9844399
Where a name gives a salt, the structure may show the parent alone.

tested on: HeLa; experiment: nuclear count per well, robust Z-score vs DMSO; higher = more cells (less toxicity); details: 10 µM; 6 h
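For MALAT1 nuclear FISH intensity, robust Z-score vs DMSO in this document: High-content confocal imaging of branched-DNA amplified FISH in 384-well plates, Hoechst-defined nuclei, score is well value minus plate DMSO median over DMSO robust SD, four wells per compound.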
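For nuclear count per well, robust Z-score vs DMSO in this document: Hoechst-stained nuclei counted by automated confocal imaging of four fields per well in 384-well plates, with the robust Z-score based on the per-plate DMSO median and robust SD.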

| SMILES | nuclear count per well |
| --- | --- |
| CO/N=C(\C(=O)N[C@@H]1C(=O)N2C(C(=O)O)=C(COC(C)=O)CS[C@H]12)c1csc(N)n1 [Cefotaxime Acid] | 0.588 |
| CCCCN1CCCCC1C(=O)Nc1c(C)cccc1C (centres undefined) | -0.695 |
| CN1C(=O)CC(C)(c2ccccc2)C1=O (centres undefined) [Methsuximide] | 0.327 |
| CCCCC[C@H](O)/C=C/[C@H]1[C@H](O)CC(=O)[C@@H]1C/C=C\CCCC(=O)O [Prostaglandin  E2] | 1.41 |
| Cn1c(=O)n(-c2ccc(C(C)(C)C#N)cc2)c2c3cc(-c4cnc5ccccc5c4)ccc3ncc21 | 0.426 |
| Oc1cccc(-c2nc(N3CCOCC3)c3oc4ncccc4c3n2)c1 | 1.28 |
| Cc1[nH]cnc1CN1CCc2c(c3ccccc3n2C)C1=O | 0.399 |
| CCOC(=O)C1=C(C)NC(=S)NC1c1cccc(O)c1 (centres undefined) [Monastrol] | 0.338 |
| Cc1[nH]c2ccccc2c1CCNC(=O)c1ccccc1F | -0.994 |
| CCOC(=O)[C@H](CCc1ccccc1)N[C@@H](C)C(=O)N1Cc2cc(OC)c(OC)cc2C[C@H]1C(=O)O | -0.0857 |
| Clc1ccc(CCC(Cn2ccnc2)Sc2c(Cl)cccc2Cl)cc1 (centres undefined) [Butoconazole Nitrate] | 1.32 |
| CNC(=O)c1cc(Oc2ccc(NC(=O)Nc3ccc(Cl)c(C(F)(F)F)c3)cc2)ccn1 [Sorafenib tosylate] | -0.322 |
| CS(=O)(=O)c1ccc(C(=O)Nc2ccc(Cl)c(-c3ccccn3)c2)c(Cl)c1 [Vismodegib (GDC-0449)] | -1.68 |
| Cc1c(C(=O)Nc2ccc(N3C[C@@H](C)O[C@@H](C)C3)nc2)cccc1-c1ccc(OC(F)(F)F)cc1 | 0.565 |

tested on: HeLa; experiment: MALAT1 nuclear FISH intensity, robust Z-score vs DMSO; higher = more nuclear MALAT1 lncRNA, active = -3 or less; details: 10 µM; 6 h

| SMILES | MALAT1 nuclear FISH intensity |
| --- | --- |
| CC[C@H](C)C(=O)O[C@H]1C[C@@H](C)C=C2C=C[C@H](C)[C@H](CC[C@@H](O)C[C@@H](O)CC(=O)O)[C@H]21 [Lovastatin Sodium Salt] | -0.314 (inactive) |
| CCCCCCCCCCCCC/C=C/[C@@H](O)[C@H](CO)NC(C)=O [C2 Ceramide] | 0.202 (inactive) |
| N[C@@H](C(=O)N[C@@H]1C(=O)N2C(C(=O)O)=C(Cl)CS[C@H]12)c1ccccc1 [Cefaclor] | 1.19 (inactive) |
| CCCCNc1cc(C(=O)O)cc(S(N)(=O)=O)c1Oc1ccccc1 [Bumetanide] | -1.25 (inactive) |
| O=C1NC(=O)C(c2ccccc2)(c2ccccc2)N1 [Phenytoin] | 0.723 (inactive) |
| CCC[C@@H]1C[C@@H](C(=O)N[C@@H]([C@H]2O[C@H](SC)[C@H](O)[C@@H](O)[C@H]2O)[C@@H](C)O)N(C)C1 | -0.0208 (inactive) |
| CO/N=C(\C(=O)N[C@@H]1C(=O)N2C(C(=O)O)=C(COC(N)=O)CS[C@H]12)c1ccco1 | -0.402 (inactive) |
| CN(C)/N=N/c1[nH]cnc1C(N)=O [Dacarbazine] | 0.246 (inactive) |
| Cn1cc(C2=C(c3cn(CCCSC(=N)N)c4ccccc34)C(=O)NC2=O)c2ccccc21 [Ro 31-8220 methanesulfonate salt] | -2.38 (inactive) |
| Nc1ncnc2c1nc(Br)n2[C@@H]1O[C@@H]2COP(=O)(O)O[C@H]2[C@H]1O [8-Bromo-cAMP] | -1.97 (inactive) |
| O=C(OCC(O)CO)c1ccccc1Nc1ccnc2cc(Cl)ccc12 (centres undefined) [Glafenine] | -0.399 (inactive) |
| COc1ccnc(C[S+]([O-])c2nc3cc(OC(F)F)ccc3[nH]2)c1OC (centres undefined) [Pantoprazole] | 1.09 (inactive) |
| CC(C)C[C@H](NC(=O)[C@H](Cc1ccccc1)NC(=O)c1cnccn1)B(O)O [Bortezomib] | 8.86 (inactive) |
| CCCC[C@@H](C=O)NC(=O)[C@H](CC(C)C)NC(=O)OCc1ccccc1 [Calpeptin] | -2.28 (inactive) |
| CCN1CC(CCN2CCOCC2)C(c2ccccc2)(c2ccccc2)C1=O (centres undefined) | -0.153 (inactive) |
| CC1(C)S[C@@H]2[C@H](NC(=O)COc3ccccc3)C(=O)N2[C@H]1C(=O)O [Penicillin V Potassium Salt] | 0.0175 (inactive) |
| O=C1CCc2c(ccc3ccccc23)O1 [Splitomycin] | -0.762 (inactive) |
| COc1cc2nc(N3CCN(C(=O)c4ccco4)CC3)nc(N)c2cc1OC [Prazocin] | -0.261 (inactive) |
| Cc1ccc(N(CC2=NCCN2)c2cccc(O)c2)cc1 [Phentolamine hydrochloride] | 0.687 (inactive) |
| CCCCCC#CCC#CCC#CCC#CCCCC(=O)O [5,8,11,14-Eicosatetraynoic acid] | -0.86 (inactive) |

| SMILES | MALAT1 nuclear FISH intensity |
| --- | --- |
| CS(=O)(=O)CCNCc1ccc(-c2ccc3ncnc(Nc4ccc(OCc5cccc(F)c5)c(Cl)c4)c3c2)o1 [Lapatinib Ditosylate] | 3.02 (inactive) |
| CC(C)(S)[C@@H](N)C(=O)O [Penicillamine (D-Penicillamine)] | 0.684 (inactive) |
| Nc1ccc(O)c(C(=O)O)c1 [Mesalamine (5-Aminosalicylic Acid)] | 0.788 (inactive) |
| CNCCCC12CCC(c3ccccc31)c1ccccc12 | -0.734 (inactive) |
| CCCCCCCN(CC)CCCC(O)c1ccc(NS(C)(=O)=O)cc1 (centres undefined) [Ibutilide Fumarate] | -1.14 (inactive) |
| CCCCc1nc(Cl)c(CO)n1Cc1ccc(-c2ccccc2-c2nnn[nH]2)cc1 [Losartan Potassium] | 0.206 (inactive) |
| CO/N=C(\C(=O)N[C@@H]1C(=O)N2C(C(=O)O)=C(COC(C)=O)CS[C@H]12)c1csc(N)n1 [Cefotaxime Acid] | 0.476 (inactive) |
| CCCCN1CCCCC1C(=O)Nc1c(C)cccc1C (centres undefined) | -1.15 (inactive) |
| CN1C(=O)CC(C)(c2ccccc2)C1=O (centres undefined) [Methsuximide] | -0.55 (inactive) |
| CCCCC[C@H](O)/C=C/[C@H]1[C@H](O)CC(=O)[C@@H]1C/C=C\CCCC(=O)O [Prostaglandin  E2] | -0.672 (inactive) |
| Cn1c(=O)n(-c2ccc(C(C)(C)C#N)cc2)c2c3cc(-c4cnc5ccccc5c4)ccc3ncc21 | 0.283 (inactive) |
| Oc1cccc(-c2nc(N3CCOCC3)c3oc4ncccc4c3n2)c1 | -1.86 (inactive) |
| Cc1[nH]cnc1CN1CCc2c(c3ccccc3n2C)C1=O | -1.58 (inactive) |
| CCOC(=O)C1=C(C)NC(=S)NC1c1cccc(O)c1 (centres undefined) [Monastrol] | -2.86 (inactive) |
| Cc1[nH]c2ccccc2c1CCNC(=O)c1ccccc1F | -0.887 (inactive) |
| CCOC(=O)[C@H](CCc1ccccc1)N[C@@H](C)C(=O)N1Cc2cc(OC)c(OC)cc2C[C@H]1C(=O)O | 0.383 (inactive) |
| Clc1ccc(CCC(Cn2ccnc2)Sc2c(Cl)cccc2Cl)cc1 (centres undefined) [Butoconazole Nitrate] | 0.588 (inactive) |
| CNC(=O)c1cc(Oc2ccc(NC(=O)Nc3ccc(Cl)c(C(F)(F)F)c3)cc2)ccn1 [Sorafenib tosylate] | -1.48 (inactive) |
| CS(=O)(=O)c1ccc(C(=O)Nc2ccc(Cl)c(-c3ccccn3)c2)c(Cl)c1 [Vismodegib (GDC-0449)] | -0.859 (inactive) |
| Cc1c(C(=O)Nc2ccc(N3C[C@@H](C)O[C@@H](C)C3)nc2)cccc1-c1ccc(OC(F)(F)F)cc1 | 0.333 (inactive) |
